Measured values reported in paper PMC7862700, “An all-to-all approach to the identification of sequence-specific readers for epigenetic DNA modifications on cytosine”.

Key:
Experiment in all cases: DAPPL (digital affinity profiling via proximity ligation, sequencing); 10 mM Tris-HCl pH 7.5, 50 mM NaCl, 1 mM DTT, 4% glycerol, room temperature, 30 min; GST-TFs on glutathione beads, 16-mer random dsDNA library, 0.1% formaldehyde crosslink after washing; high values mean tight binding
FEV = molecular target: T1, FEV (Homo sapiens, UniProt Q99581 1-238); settings: protein: recombinant; tags: N-terminal GST; dsDNA, one strand shown
T1 sequence: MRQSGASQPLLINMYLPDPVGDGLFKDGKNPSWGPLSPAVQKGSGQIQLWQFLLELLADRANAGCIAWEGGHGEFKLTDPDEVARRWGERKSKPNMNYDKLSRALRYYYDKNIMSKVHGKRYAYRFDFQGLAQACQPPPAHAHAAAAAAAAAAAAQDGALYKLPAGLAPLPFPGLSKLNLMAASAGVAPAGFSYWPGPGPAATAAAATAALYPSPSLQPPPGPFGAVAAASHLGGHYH
Outline: (§1)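 A tag-only sample was pooled with DNA-barcoded human transcription factors that had been expressed in yeast as GST fusions and captured on glutathione beads. The pools were incubated for 30 min at room temperature with 200 nmole of a random double-stranded 16-mer DNA library in Tris/NaCl/DTT/glycerol buffer, then washed, crosslinked with 0.1% formaldehyde, proximity-ligated (BsaI/T4 ligase, 1 h, 37 °C), PCR-amplified and sequenced on an Illumina NextSeq500. Binding signal is each hexamer's read frequency for a factor divided by its frequency for the tag-only sample.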

ETV5 = ETV5 (Homo sapiens, UniProt P41161 1-510); settings: protein: recombinant; tags: N-terminal GST; dsDNA, one strand shown
Chain of ETV5 (P41161 whole entry): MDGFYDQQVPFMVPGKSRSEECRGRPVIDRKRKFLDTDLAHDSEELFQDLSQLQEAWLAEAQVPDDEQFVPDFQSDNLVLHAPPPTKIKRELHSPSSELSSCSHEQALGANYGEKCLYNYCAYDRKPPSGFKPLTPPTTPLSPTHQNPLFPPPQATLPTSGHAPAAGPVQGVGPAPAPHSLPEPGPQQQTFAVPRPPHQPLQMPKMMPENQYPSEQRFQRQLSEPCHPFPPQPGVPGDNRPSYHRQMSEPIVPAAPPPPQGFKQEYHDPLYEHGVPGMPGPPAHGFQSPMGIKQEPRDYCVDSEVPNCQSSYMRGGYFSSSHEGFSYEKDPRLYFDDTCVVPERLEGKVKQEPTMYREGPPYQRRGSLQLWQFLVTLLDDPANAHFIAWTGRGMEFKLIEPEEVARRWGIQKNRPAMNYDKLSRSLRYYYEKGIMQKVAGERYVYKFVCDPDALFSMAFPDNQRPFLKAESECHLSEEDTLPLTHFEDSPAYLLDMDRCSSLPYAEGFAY
Outline: as §1

HSF1 = HSF1 (Homo sapiens, UniProt Q00613 1-529); settings: protein: recombinant; tags: N-terminal GST; chain copies: 3; dsDNA, one strand shown
Chain of HSF1 (Q00613 whole entry): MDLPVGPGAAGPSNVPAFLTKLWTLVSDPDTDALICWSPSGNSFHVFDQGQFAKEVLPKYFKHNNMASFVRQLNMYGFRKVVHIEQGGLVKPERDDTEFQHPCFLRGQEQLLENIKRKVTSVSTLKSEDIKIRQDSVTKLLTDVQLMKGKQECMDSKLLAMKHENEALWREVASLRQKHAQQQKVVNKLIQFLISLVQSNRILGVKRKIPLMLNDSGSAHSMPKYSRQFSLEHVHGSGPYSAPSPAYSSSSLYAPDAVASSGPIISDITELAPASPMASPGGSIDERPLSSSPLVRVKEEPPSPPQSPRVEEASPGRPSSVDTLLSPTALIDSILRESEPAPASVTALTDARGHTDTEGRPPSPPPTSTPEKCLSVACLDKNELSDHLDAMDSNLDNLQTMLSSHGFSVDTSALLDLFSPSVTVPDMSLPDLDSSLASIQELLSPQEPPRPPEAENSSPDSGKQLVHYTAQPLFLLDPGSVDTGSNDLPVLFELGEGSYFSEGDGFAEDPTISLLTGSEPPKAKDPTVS
Outline: as §1

SPIC = molecular target: T2, SPIC (Homo sapiens, UniProt Q8N5J4 1-248); settings: protein: recombinant; tags: N-terminal GST; dsDNA, one strand shown
T2 sequence: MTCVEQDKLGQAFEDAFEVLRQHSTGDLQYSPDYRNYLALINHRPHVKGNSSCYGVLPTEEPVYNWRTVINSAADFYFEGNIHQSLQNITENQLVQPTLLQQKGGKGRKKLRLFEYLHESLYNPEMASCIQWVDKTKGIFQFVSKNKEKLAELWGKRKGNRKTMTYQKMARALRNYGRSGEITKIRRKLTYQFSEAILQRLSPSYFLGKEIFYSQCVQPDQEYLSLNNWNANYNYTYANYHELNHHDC
Outline: as §1

ELF4 = ELF4 (Homo sapiens, UniProt Q99607 1-663); settings: protein: recombinant; tags: N-terminal GST; dsDNA, one strand shown
Chain of ELF4 (Q99607 whole entry): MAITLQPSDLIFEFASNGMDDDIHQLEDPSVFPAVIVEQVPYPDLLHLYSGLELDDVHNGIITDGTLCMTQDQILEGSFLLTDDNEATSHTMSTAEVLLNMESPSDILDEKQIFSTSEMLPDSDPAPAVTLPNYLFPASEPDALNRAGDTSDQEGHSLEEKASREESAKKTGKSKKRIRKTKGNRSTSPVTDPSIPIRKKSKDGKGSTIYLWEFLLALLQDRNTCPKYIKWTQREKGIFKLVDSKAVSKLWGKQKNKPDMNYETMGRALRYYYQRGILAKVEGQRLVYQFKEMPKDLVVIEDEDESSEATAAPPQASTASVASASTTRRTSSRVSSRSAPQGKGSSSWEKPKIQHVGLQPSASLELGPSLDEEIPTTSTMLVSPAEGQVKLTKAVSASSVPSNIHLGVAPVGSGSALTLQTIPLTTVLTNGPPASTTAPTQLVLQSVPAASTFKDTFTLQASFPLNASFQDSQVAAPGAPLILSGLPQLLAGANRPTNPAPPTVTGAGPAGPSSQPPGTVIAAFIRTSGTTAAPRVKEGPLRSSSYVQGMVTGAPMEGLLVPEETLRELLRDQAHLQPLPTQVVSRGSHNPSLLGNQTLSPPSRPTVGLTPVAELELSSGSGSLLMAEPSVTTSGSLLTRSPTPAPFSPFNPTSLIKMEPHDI
Outline: as §1

ELK4 = molecular target: T3, ELK4 (Homo sapiens, UniProt P28324-2 1-405); settings: protein: recombinant; tags: N-terminal GST; dsDNA, one strand shown
T3 sequence: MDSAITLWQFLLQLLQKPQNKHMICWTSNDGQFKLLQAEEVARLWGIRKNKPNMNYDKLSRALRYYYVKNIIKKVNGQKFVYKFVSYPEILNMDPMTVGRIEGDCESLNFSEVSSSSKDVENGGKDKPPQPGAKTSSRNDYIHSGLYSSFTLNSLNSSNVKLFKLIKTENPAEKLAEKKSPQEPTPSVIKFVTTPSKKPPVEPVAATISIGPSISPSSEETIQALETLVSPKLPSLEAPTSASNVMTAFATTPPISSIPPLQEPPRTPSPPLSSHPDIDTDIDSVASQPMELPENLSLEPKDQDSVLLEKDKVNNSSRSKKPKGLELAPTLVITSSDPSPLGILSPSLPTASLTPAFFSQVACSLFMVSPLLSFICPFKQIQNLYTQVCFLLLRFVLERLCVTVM
Outline: as §1

ETV2 = molecular target: T4, ETV2 (Homo sapiens, UniProt O00321 1-342); settings: protein: recombinant; tags: N-terminal GST; dsDNA, one strand shown
T4 sequence: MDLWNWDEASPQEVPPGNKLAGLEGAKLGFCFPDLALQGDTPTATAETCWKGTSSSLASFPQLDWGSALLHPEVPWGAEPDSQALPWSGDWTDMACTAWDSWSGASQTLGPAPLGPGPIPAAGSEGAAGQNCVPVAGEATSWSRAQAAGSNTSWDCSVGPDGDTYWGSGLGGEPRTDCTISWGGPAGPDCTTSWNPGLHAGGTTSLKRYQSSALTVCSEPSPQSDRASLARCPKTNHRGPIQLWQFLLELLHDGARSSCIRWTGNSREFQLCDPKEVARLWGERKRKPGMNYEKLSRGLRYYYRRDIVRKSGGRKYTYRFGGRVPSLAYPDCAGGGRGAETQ
Outline: as §1

ELF3 = molecular target: T5, ELF3 (Homo sapiens, UniProt P78545 1-371); settings: protein: recombinant; tags: N-terminal GST; dsDNA, one strand shown
T5 sequence: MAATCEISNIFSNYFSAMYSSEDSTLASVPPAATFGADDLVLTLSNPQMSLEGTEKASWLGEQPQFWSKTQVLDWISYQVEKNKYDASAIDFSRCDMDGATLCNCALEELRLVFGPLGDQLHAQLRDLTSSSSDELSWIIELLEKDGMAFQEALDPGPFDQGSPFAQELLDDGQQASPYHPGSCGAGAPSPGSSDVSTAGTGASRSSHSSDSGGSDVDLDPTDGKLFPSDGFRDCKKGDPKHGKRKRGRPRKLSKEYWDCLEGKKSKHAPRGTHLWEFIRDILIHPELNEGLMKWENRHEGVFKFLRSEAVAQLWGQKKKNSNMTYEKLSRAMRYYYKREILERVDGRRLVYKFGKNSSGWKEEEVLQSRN
Outline: as §1

CRX = CRX (Homo sapiens, UniProt O43186 1-299); settings: protein: recombinant; tags: N-terminal GST; dsDNA, one strand shown
Chain of CRX (O43186 whole entry): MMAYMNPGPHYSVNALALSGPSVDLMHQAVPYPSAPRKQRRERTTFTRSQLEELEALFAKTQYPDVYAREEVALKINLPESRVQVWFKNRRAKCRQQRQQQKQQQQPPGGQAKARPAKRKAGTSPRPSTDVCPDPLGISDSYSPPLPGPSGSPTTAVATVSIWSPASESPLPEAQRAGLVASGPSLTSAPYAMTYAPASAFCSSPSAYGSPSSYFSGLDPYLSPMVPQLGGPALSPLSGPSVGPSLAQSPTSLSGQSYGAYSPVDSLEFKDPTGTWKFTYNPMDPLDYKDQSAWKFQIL
Outline: as §1

ETV1 = ETV1 (Homo sapiens, UniProt P50549 1-477); settings: protein: recombinant; tags: N-terminal GST; dsDNA, one strand shown
Chain of ETV1 (P50549 whole entry): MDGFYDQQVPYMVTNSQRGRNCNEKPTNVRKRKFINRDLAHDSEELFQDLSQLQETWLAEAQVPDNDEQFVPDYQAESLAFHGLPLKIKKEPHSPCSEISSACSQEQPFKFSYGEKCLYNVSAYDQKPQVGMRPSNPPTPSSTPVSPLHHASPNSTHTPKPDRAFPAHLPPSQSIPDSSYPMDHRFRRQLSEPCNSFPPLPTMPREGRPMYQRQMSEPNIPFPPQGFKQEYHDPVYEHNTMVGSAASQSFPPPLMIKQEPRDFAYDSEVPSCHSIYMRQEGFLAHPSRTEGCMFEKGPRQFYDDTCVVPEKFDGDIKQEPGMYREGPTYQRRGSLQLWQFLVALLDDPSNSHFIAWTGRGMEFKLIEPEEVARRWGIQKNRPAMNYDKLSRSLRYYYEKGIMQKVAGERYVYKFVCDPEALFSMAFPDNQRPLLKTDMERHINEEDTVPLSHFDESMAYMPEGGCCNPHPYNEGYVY
Outline: as §1

Sequence: ATTCGT
- binding signal (FEV): 1.12 fold enrichment (6-mer frequency, TF over GST control)
- binding signal (ETV5): 1.19 fold enrichment (6-mer frequency, TF over GST control)
- binding signal (HSF1): 1.27 fold enrichment (6-mer frequency, TF over GST control)
- binding signal (SPIC): 1.25 fold enrichment (6-mer frequency, TF over GST control)
- binding signal (ELF4): 1.24 fold enrichment (6-mer frequency, TF over GST control)
- binding signal (ELK4): 1.11 fold enrichment (6-mer frequency, TF over GST control)
- binding signal (ETV2): 1.16 fold enrichment (6-mer frequency, TF over GST control)
- binding signal (ELF3): 1.37 fold enrichment (6-mer frequency, TF over GST control)
- binding signal (CRX): 1.28 fold enrichment (6-mer frequency, TF over GST control)
- binding signal (ETV1): 1.14 fold enrichment (6-mer frequency, TF over GST control)
